From PubChem BioAssay (NCI) come the findings set out here.

The panel holds about 83,000 compounds, 20% with a hit somewhere; the sample as a whole holds those more often.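 Testing used 96-well plates and a 48-hour single-concentration exposure. Example: -40 means 40% of the starting cells died.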 A number with no mark means an inactive call. Activity calls are given as the source filed them. Rule for the calls: active = growth percent below 10; inactive = the rest.

Among the test systems are NCI-H23 lung; NCI-H226 lung; NCI-H322M lung; HOP-62 NSCLC; NCI-H460 lung; HOP-92 NSCLC; NCI-H522 lung; A549/ATCC NSCLC; 786-0 renal; COLO 205 colon.
Common to all, as to test: NCI-60 one-dose screen, 48 h (100 = growth as untreated, 0 = no growth, -100 = all killed)
Holding throughout (details): 10 µM

`Cc1cc(Nc2cccc(F)c2)nc(NCc2ccccc2)n1`: the growth in the assay with NCI-H23 lung is -2.43% (active); with NCI-H226 lung, 40.4%; in the assay on NCI-H322M lung, 63.2%; in the assay on HOP-62 NSCLC, 70.5%; with NCI-H460 lung it was 6.63% (active); in the assay on HOP-92 NSCLC, -2.56% (active). The growth in the assay with NCI-H522 lung is 6.89% (active); in the assay on A549/ATCC NSCLC, 16.2%; with 786-0 renal it was 45.7%; with COLO 205 colon, 8.24% (active).

For `O=NN(CCCl)C(=O)NCc1ccc(-c2ccc(CNC(=O)N(CCCl)N=O)cc2)cc1`, the growth is 103% in the assay with NCI-H23 lung; 96.7% in the assay on NCI-H226 lung; 86.2% in the assay with NCI-H322M lung; 91.5% in the assay on HOP-62 NSCLC; 97.8% in the assay with NCI-H460 lung; 96.5% in the assay on HOP-92 NSCLC. Also, the growth with NCI-H522 lung was 81.7%; with A549/ATCC NSCLC, 87.1%; with 786-0 renal it was 94.8%; in the assay with COLO 205 colon, 104%.

As for `COc1ccc(-c2nc(SCC(=O)c3ccc(Br)cc3)[nH]c(=O)c2C#N)cc1`, the growth with NCI-H23 lung is 106%; in the assay on NCI-H226 lung, 98.1%; in the assay on NCI-H322M lung, 97.3%; with HOP-62 NSCLC, 101%; with NCI-H460 lung, 108%; in the assay with HOP-92 NSCLC, 85.9%. Moreover, the growth in the assay on NCI-H522 lung is 95.4%; with A549/ATCC NSCLC it was 99.6%; in the assay on 786-0 renal, 89.9%; with COLO 205 colon it was 119%.

Regarding `Cn1c(N)c(N=Cc2ccccc2)c(=O)n(C)c1=O`, the growth was 103% with NCI-H23 lung; 108% with NCI-H226 lung; 114% in the assay on NCI-H322M lung; 96.3% with HOP-62 NSCLC; 114% with NCI-H460 lung; 102% with HOP-92 NSCLC. Moreover, the growth is 101% in the assay with NCI-H522 lung, 105% with A549/ATCC NSCLC, 103% in the assay on 786-0 renal and 106% in the assay with COLO 205 colon.

In the case of `O=C(O)c1ccccc1C(=O)c1cccc2c(F)cccc12`, the growth with NCI-H23 lung was 102%; in the assay on NCI-H226 lung it was 97.4%; with NCI-H322M lung it was 108%; in the assay on HOP-62 NSCLC, 105%; in the assay with NCI-H460 lung it was 115%; in the assay with HOP-92 NSCLC, 83%. The growth in the assay with NCI-H522 lung is 103%; in the assay on A549/ATCC NSCLC it was 96.9%; in the assay on 786-0 renal it was 104%; in the assay on COLO 205 colon, 102%.

As for `CNCCCNCCCN1C(=O)c2ccc3c4c(ccc(c24)C1=O)C(=O)N(CCCNCc1ccccc1OC)C3=O`, the growth is -31% (active) in the assay on NCI-H23 lung; 8.88% (active) in the assay with NCI-H226 lung; 1.15% (active) with NCI-H322M lung; 7.81% (active) in the assay on HOP-62 NSCLC; -16.6% (active) in the assay with NCI-H460 lung; -32.1% (active) with HOP-92 NSCLC. Further, the growth in the assay on NCI-H522 lung was -52.7% (active); in the assay with A549/ATCC NSCLC, 1.84% (active); in the assay with 786-0 renal, 10.4%; in the assay with COLO 205 colon, -72.8% (active).

On to `COc1cccc(C2(C)Nc3ccccc3-c3nc4ccccc4n32)c1` (stereo not given), for which the growth in the assay with NCI-H23 lung is 102%; in the assay with NCI-H226 lung, 102%; in the assay on NCI-H322M lung it was 92%; in the assay with HOP-62 NSCLC it was 97.7%; with NCI-H460 lung it was 101%; in the assay on HOP-92 NSCLC it was 93.4%. Also, the growth in the assay with NCI-H522 lung is 103%; in the assay with A549/ATCC NSCLC, 102%; with 786-0 renal, 101%; with COLO 205 colon, 109%.

For `Cc1cc(C#Cc2ccccc2)ccc1-n1c(/C=C/c2cc(O)ccc2O)nc2ccccc2c1=O`, the growth was -11.6% (active) in the assay with NCI-H23 lung; -41% (active) in the assay on NCI-H226 lung; -19.5% (active) in the assay with NCI-H322M lung; -33.1% (active) in the assay on HOP-62 NSCLC; -48.5% (active) in the assay with NCI-H460 lung; -17.9% (active) in the assay with HOP-92 NSCLC. Further, the growth in the assay on NCI-H522 lung was -74.6% (active); in the assay on A549/ATCC NSCLC it was 8.93% (active); in the assay with 786-0 renal, 17.4%; in the assay with COLO 205 colon it was -65.9% (active).

On to `O=C(Cn1ccc(=O)[nH]c1=O)c1ccc([N+](=O)[O-])o1`, for which the growth is 108% with NCI-H23 lung; 103% with NCI-H226 lung; 120% in the assay on NCI-H322M lung; 118% in the assay with HOP-62 NSCLC; 100% with NCI-H460 lung; 136% with HOP-92 NSCLC. Also, the growth is -91.7% (active) in the assay with NCI-H522 lung, 109% in the assay with A549/ATCC NSCLC, 108% in the assay on 786-0 renal and 71.5% in the assay with COLO 205 colon.

For `O=C(N/N=C\c1cc(Cl)ccc1O)c1ccncc1`, the growth with NCI-H23 lung was 46%; in the assay with NCI-H226 lung, 31.6%; in the assay on NCI-H322M lung, 59.5%; in the assay on HOP-62 NSCLC, 55.7%; with NCI-H460 lung, 25.3%; with HOP-92 NSCLC, 47.5%. In addition, the growth with NCI-H522 lung was 11.7%; in the assay with A549/ATCC NSCLC, 79.8%; in the assay on 786-0 renal, 19.1%; in the assay on COLO 205 colon, 23.7%.

With `O=S(=O)(NCl)c1ccccc1`, the growth in the assay with NCI-H23 lung is 104%; in the assay with NCI-H226 lung, 110%; with NCI-H322M lung it was 88.1%; in the assay with HOP-62 NSCLC, 110%; in the assay with NCI-H460 lung, 105%; with HOP-92 NSCLC it was 108%. The growth in the assay with NCI-H522 lung is 99.6%; with A549/ATCC NSCLC, 94.7%; in the assay with 786-0 renal, 95.9%; with COLO 205 colon, 113%.

Consider `Nc1ccccc1NC(=O)CCCCCCC(=O)Nc1ccc2c(c1)/C(=C/c1ccc[nH]1)C(=O)N2`, for which the growth in the assay with NCI-H23 lung was 60.7%; in the assay with NCI-H226 lung, 45.5%; in the assay with NCI-H322M lung, 40.6%; with HOP-62 NSCLC it was 52.2%; with NCI-H460 lung, 27.5%; in the assay on HOP-92 NSCLC it was 8.25% (active). For the same molecule, the growth with NCI-H522 lung is 11.7%; in the assay with A549/ATCC NSCLC, 47%; with 786-0 renal, 38.2%; with COLO 205 colon it was 79.4%.

With `COc1ccc(-c2nc3sc(-c4ccccc4)c(-c4ccccc4)n3c2/C=C/c2ccc(F)cc2)cc1`, the growth in the assay with NCI-H23 lung is 97%; with NCI-H226 lung, 107%; in the assay with NCI-H322M lung it was 103%; in the assay on HOP-62 NSCLC, 95.9%; in the assay with NCI-H460 lung, 92.9%; in the assay on HOP-92 NSCLC, 94.5%. In addition, the growth was 106% with NCI-H522 lung, 83.8% in the assay with A549/ATCC NSCLC, 100% in the assay with 786-0 renal and 99.6% in the assay with COLO 205 colon.

`COC(=O)c1cnc2c(c1)Oc1ccc(Cl)cc1-c1cc(C)nn1-2`: the growth in the assay with NCI-H23 lung was 74.5%; in the assay on NCI-H226 lung it was 66.3%; in the assay on NCI-H322M lung, 66.9%; in the assay with HOP-62 NSCLC, 68.3%; in the assay on NCI-H460 lung, 29.5%; with HOP-92 NSCLC it was 85.6%. The growth is 82.3% with NCI-H522 lung, 59.2% in the assay with A549/ATCC NSCLC, 97.5% with 786-0 renal and 71.5% in the assay with COLO 205 colon.
